# Results as given in PubChem BioAssay.
# Active and inactive are the calls of the source.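 Rule for the calls, unless noted: active = inhibition at or above 50% at 10 µM; inactive = inhibition below 50%.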
# Columns and labels:
# [1] = inhibitors of TNFa-induced NFkB p65 translocation, primary screen, imaging, HUVEC, MLSMR starter and 10KST1 sets (AID 438;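 active = inhibition above 20% together with a positive visual image hit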;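 note: compound added about 3h40 before a 20 min TNFalpha stimulation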;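 for inhibition: signal is the nuclear over cytoplasmic p65 intensity ratio per well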); settings: HUVEC TNFa-induced p65 nuclear translocation; cell count: measured here: nuclei count (cytotoxicity indicator), at 2.08 µM; inhibition: at 2 µM, stronger effect = higher value, 0% TNFa-plus-vehicle, 100% no-TNFa wells
# [2] = inhibitors of mutant huntingtin aggregation, primary screen, imaging, exon1htt(103Q)mCFP cells, high-content imaging (AID 483;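 active = visual image review flags a hit and inhibition of aggregation exceeds 20%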;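 note: compound exposure lasted 3 days before fixation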;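 for nuclei count: percent of the per-plate median nuclei count of sample wells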); settings: exon1htt(103Q)mCFP cell line, aggregate imaging, at 2 µM; inhibition of aggregation: stronger effect = higher value; nuclei count: measured here: cell count, toxicity
# [3] = inhibitors of E-selectin induction by TNFa, primary screen, imaging, HUVEC, immunofluorescence, MLSMR starter and 10KST1 sets (AID 487;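 active = visually confirmed hit in the image check and inhibition above 20%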;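 for inhibition: signal is fraction of cell area covered by stained E-selectin grains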;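 for nuclei count: 100% = median nuclei count of all wells on the same plate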); settings: HUVEC TNFalpha-induced E-selectin immunofluorescence imaging, at 2 µM; inhibition: stronger effect = higher value; nuclei count: measured here: cell number, toxicity
# [4] = molecular target: Voltage-gated potassium channel subunit beta-2 (Rattus norvegicus) (UniProt P62483); test: KvBeta enzyme negative modulators, primary screen, biochemical, NADPH fluorescence (AID 622;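 active = fluorescence slope higher than the sample average by over 3 SD, cut at about -0.22 in these data, passing the limit was not always enough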;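 note: slope of raw intensity against log time taken from 70 to 1610 s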); settings: recombinant KvBeta, 4-cyanobenzaldehyde reduction, at 10 µM, stronger effect = higher value
# [5] = molecular target: Voltage-gated potassium channel subunit beta-2 (Rattus norvegicus) (UniProt P62483); test: KvBeta positive modulators, primary screen, biochemical, NADPH fluorescence (AID 623;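 active = NADPH fluorescence slope more negative than the mean of all samples by about 3 SD, 99.7% confidence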;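 note: fluorescence intensity change per second fitted from 20 to 320 s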); settings: Recombinant KvBeta, NADPH fluorescence decrease slope, 10 min; at 10 µM; stronger effect = lower value
# [6] = molecular target: Alpha-2C adrenergic receptor (Homo sapiens) (UniProt P18825); test: modulators of alpha2C/GIRK thallium flux, primary screen, cell-based, HEK293 alpha2C/GIRK1/2 (AID 624;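 active = fluorescence slope after compound addition differing from the mean of all screened samples at 99.7% confidence, in either direction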;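 note: slope of fluorescence ratio to pre-addition baseline per second over 15 to 24 s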); settings: thallium flux BTC fluorescence, at 10 µM, actives lie on both sides
# [7] = inhibitors of Sendai virus-induced IRF3 signaling, primary screen, TLR/RLR signaling modifier project, cell-based, Sendai virus stimulus, luciferase, 10K MLSCN set (AID 602276); settings: HEK293 RL24 IRF3 luciferase reporter, at 10 µM, stronger effect = higher value;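 note: firefly luciferase from ISG56 promoter only with Renilla not read in this screen; 0% = Sendai virus plus DMSO and 100% = medium plus DMSO without virus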
# [8] = inhibitors of poly I:C-induced TLR3 signaling, primary screen, cell-based, poly I:C stimulus, luciferase, 10K MLSCN set (AID 602277;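 active = inhibition of the reporter signal at or above 50%; inactive = inhibition below 50%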); settings: HEK293-TLR3 RL24 IRF3 luciferase reporter, at 10 µM, stronger effect = higher value
# Chain of Voltage-gated potassium channel subunit beta-2 (Rattus norvegicus) (P62483 whole entry, looked up): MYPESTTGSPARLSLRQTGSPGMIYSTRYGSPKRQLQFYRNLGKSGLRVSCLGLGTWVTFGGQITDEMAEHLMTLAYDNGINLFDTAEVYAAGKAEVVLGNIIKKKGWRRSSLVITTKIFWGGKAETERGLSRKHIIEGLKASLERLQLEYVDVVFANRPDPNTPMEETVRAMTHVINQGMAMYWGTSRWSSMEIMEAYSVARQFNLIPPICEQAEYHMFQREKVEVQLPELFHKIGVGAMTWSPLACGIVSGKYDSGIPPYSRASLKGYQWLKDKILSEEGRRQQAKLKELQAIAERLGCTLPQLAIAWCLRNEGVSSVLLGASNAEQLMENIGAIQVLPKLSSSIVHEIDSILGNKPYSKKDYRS
# Chain of Alpha-2C adrenergic receptor (Homo sapiens) (P18825 whole entry, looked up): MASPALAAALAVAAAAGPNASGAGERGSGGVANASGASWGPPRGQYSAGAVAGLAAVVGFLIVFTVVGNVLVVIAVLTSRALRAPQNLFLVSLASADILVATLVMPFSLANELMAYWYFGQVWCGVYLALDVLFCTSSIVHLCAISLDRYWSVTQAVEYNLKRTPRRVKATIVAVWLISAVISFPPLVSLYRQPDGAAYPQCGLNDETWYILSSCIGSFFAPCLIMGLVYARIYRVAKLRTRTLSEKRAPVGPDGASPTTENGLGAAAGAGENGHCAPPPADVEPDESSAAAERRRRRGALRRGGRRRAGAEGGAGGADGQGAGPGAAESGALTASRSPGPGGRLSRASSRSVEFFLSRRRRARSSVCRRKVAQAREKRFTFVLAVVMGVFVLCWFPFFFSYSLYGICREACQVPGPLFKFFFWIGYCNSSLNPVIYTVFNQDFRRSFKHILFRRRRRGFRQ
Structure (SMILES),cell count [1],inhibition [1],inhibition of aggregation [2],nuclei count [2] [%],inhibition [3],nuclei count [3] [%],fluorescence slope [4],NADPH fluorescence slope [5],slope [6],inhibition [7],inhibition [8]
COCCOC(=O)/C=C1/NC(=O)CS1,669,5.3% (inactive),9.1% (inactive),100,45.1% (inactive),98.3,-0.606 (inactive),-1.8e-05 (inactive),0.00397 (inactive),15.1% (inactive),21.6% (inactive)
CC1(C)CC(=O)C=C(NC2CCS(=O)(=O)C2)C1 (stereo unspecified),624,11.3% (inactive),5.8% (inactive),59.6,10.6% (inactive),100,-0.561 (inactive),1.2e-05 (inactive),0.00618 (inactive),15.5% (inactive),39.3% (inactive)
COc1ccc(N2CCN(c3ccc(N)cc3C#N)CC2)cc1,744,-6.6% (inactive),28.1% (inactive),102,-65.8% (inactive),104,-0.593 (inactive),-2.3e-05 (inactive),0.00782 (inactive),3.39% (inactive),21.5% (inactive)
Cn1c(SCC(=O)Nc2cccc3ccccc23)nc(O)cc1=O,548,-0.9% (inactive),-2.1% (inactive),113,17.2% (inactive),120,-0.42 (inactive),-4.6e-05 (inactive),0.00441 (inactive),11.6% (inactive),15.1% (inactive)
O=C1CN(Cc2ccccc2)C(=NCc2ccco2)S1,446,3.4% (inactive),-5.3% (inactive),99.8,13.6% (inactive),97.4,-0.451 (inactive),-2.2e-05 (inactive),0.00487 (inactive),8.96% (inactive),30.9% (inactive)
CC(=O)c1c(C)[nH]c(C(=O)N2CCN(C(=O)c3ccco3)CC2)c1C,233,-19.9% (inactive),9.5% (inactive),94.7,-98.1% (inactive),120,-0.537 (inactive),9e-06 (inactive),0.00697 (inactive),-22.5% (inactive),10.9% (inactive)
Cc1cc(C)nc(NC(=O)c2c(-c3c(Cl)cccc3Cl)noc2C)n1,648,2% (inactive),3.9% (inactive),95.5,-7.8% (inactive),109,-0.435 (inactive),7.7e-06 (inactive),0.00547 (inactive),-2.48% (inactive),7.12% (inactive)
COc1cccc2cc(C(=O)OC3CCN(C)CC3)c(=O)oc12,532,-6.1% (inactive),38.8% (inactive),77.9,-56% (inactive),110,-0.605 (inactive),-2.6e-06 (inactive),0.00643 (inactive),6.92% (inactive),31.8% (inactive)
O=c1[nH]c2ccc(Br)cc2c(-c2ccccc2)c1N1CCOCC1,728,-8% (inactive),-1.1% (inactive),88.6,-12% (inactive),119,-0.396 (inactive),2.9e-05 (inactive),0.00458 (inactive),-7.49% (inactive),-16.4% (inactive)
CCOC(=O)CN(C(=O)c1ccccc1)c1ccccc1C,600,-2.5% (inactive),-11.5% (inactive),108,36% (inactive),72.6,-0.419 (inactive),1.1e-05 (inactive),0.00342 (inactive),3.43% (inactive),31% (inactive)
COc1ccc(N2Cc3ccccc3C2)cc1Cl,579,-12.3% (inactive),-13.8% (inactive),84,-2% (inactive),98.5,-0.527 (inactive),-2.4e-05 (inactive),0.00436 (inactive),-31.1% (inactive),-55.5% (inactive)
CCOC(=O)C1CCCN(C(=O)c2sc3nc(-c4ccccc4)cn3c2C)C1 (stereo unspecified),631,13.2% (inactive),5.7% (inactive),103,67.6% (active),76.5,-0.544 (inactive),1.7e-05 (inactive),0.00524 (inactive),-20.7% (inactive),-120% (inactive)
C/C=C(\C)c1nnc(NC(=O)C(C)C)s1,382,-29% (inactive),-12.2% (inactive),98.7,-50.6% (inactive),95.4,-0.474 (inactive),2.8e-06 (inactive),0.00558 (inactive),-13.7% (inactive),-7.26% (inactive)
Cc1noc(C)c1CSc1nc2cc(S(=O)(=O)N3CCOCC3)ccc2o1,515,-12.1% (inactive),-33.5% (inactive),135,-52% (inactive),118,-0.478 (inactive),-0.000262 (inactive),0.00432 (inactive),16.1% (inactive),19.5% (inactive)
Cc1cc(C)n(-c2nc3sc4c(c3c3nnc(SC(C)C)n23)CC(C)(C)OC4)n1,352,8.5% (inactive),2.2% (inactive),113,-22% (inactive),117,-0.455 (inactive),1.9e-05 (inactive),0.00472 (inactive),-16.9% (inactive),-11.9% (inactive)
Cn1cnc2c1c(=O)n(Cc1cccc(Br)c1)c(=O)n2C,320,1.4% (inactive),9.8% (inactive),113,-17.1% (inactive),122,-0.38 (inactive),8.1e-07 (inactive),0.00734 (inactive),14.2% (inactive),14.4% (inactive)
COc1ccc(CCn2c(-c3ccco3)nc3nc4ccccc4nc32)cc1,806,-5.6% (inactive),-7.3% (inactive),101,-25.4% (inactive),115,-0.445 (inactive),-3.4e-05 (inactive),0.00679 (inactive),18.8% (inactive),-6.71% (inactive)
CCCCOC(=O)Cn1c(=O)oc2ccc(C)cc21,741,-5.8% (inactive),3.3% (inactive),38,-96.5% (inactive),109,-0.589 (inactive),-4.7e-05 (inactive),0.00659 (inactive),-5.21% (inactive),7.21% (inactive)
c1ccc(CN2C3=NCCCN3c3ccccc32)cc1,361,-4.7% (inactive),-10.1% (inactive),97.9,-3.7% (inactive),117,-0.601 (inactive),-1.3e-05 (inactive),0.00493 (inactive),11.4% (inactive),22.1% (inactive)
CC1(C)CC(=O)C(C=Nc2ccc3c(c2)OCO3)=C(O)C1,329,1% (inactive),12.6% (inactive),104,-252% (inactive),86.4,-0.435 (inactive),-6.8e-05 (inactive),0.00387 (inactive),-6.77% (inactive),-5.98% (inactive)
Cc1nc(SCC(=O)Nc2cc(C)on2)c2c3c(sc2n1)CCCC3,461,2.5% (inactive),-13.2% (inactive),93.7,-33.9% (inactive),110,-0.579 (inactive),-5.9e-05 (inactive),0.00594 (inactive),6.61% (inactive),11.9% (inactive)
O=c1c(-c2ccccc2)coc2c(CN3CCOCC3)c(O)ccc12,335,-2.5% (inactive),-6.5% (inactive),108,-116% (inactive),129,-0.0601 (active),4.4e-06 (inactive),0.00553 (inactive),-3.14% (inactive),10.1% (inactive)
CN(C)c1ccc(/C(=N\O)c2ccccc2)cc1,429,1.2% (inactive),-6.9% (inactive),93.6,25.3% (inactive),103,-0.465 (inactive),1.6e-05 (inactive),0.00326 (inactive),-24.9% (inactive),-21.7% (inactive)
Cc1ccc(C(c2nnnn2CCC(C)C)N2CCN(C)CC2)cc1 (stereo unspecified),417,1% (inactive),8.9% (inactive),73.1,-73.9% (inactive),108,-0.598 (inactive),-4.8e-05 (inactive),0.00252 (inactive),13.9% (inactive),-3.3% (inactive)
CCOCCc1nnc(NC(=O)c2ccc(OC)c(OC)c2)s1,578,9.1% (inactive),-18.6% (inactive),97.6,-94.6% (inactive),154,-0.515 (inactive),-4.8e-05 (inactive),0.00549 (inactive),14.1% (inactive),20% (inactive)
COCCNC(=O)C(c1ccncc1)N(C(=O)Cn1nnc2ccccc21)c1ccc(OC)cc1 (stereo unspecified),679,8.2% (inactive),-3.2% (inactive),100,8.4% (inactive),99.8,-0.481 (inactive),-4.3e-05 (inactive),0.00706 (inactive),-0.74% (inactive),25.1% (inactive)
